Shown are actives, neighbours in structure and some others; about 4.8% of the full set was active somewhere.
DAX1 inh-1 = DAX1 (NR0B1) inhibitors, primary screen, cell-based, HEK293, Gal4-DAX1, luciferase luminescence; Nuclear receptor subfamily 0 group B member 1 (Homo sapiens), P51843; inhibition, % at 6.75 µM; 0.99% of 340,000 active; AID 504766, 2011; HEK293 Gal4-DAX1 luciferase reporter;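 active means inhibition above the mean over all tested compounds plus 3 SD, cut at about 4.2% in these data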;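 further: inhibition shows as a rise in luminescence from relieved DAX1 repression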
Target sequence (P51843 207-470 limits assumed): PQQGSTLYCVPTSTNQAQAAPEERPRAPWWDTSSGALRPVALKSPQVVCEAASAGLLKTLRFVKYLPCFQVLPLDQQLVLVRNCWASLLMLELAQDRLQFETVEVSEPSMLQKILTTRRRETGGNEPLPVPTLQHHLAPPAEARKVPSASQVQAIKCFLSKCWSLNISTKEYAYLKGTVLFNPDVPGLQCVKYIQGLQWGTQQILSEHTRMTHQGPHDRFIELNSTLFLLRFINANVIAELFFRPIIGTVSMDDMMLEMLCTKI
hcDAF-12 act = H. contortus DAF-12 nuclear receptor activators, primary screen, cell-based, luminescence, HEK293, lit1-tk-luc reporter. HEK293 hcDAF-12 lit1-tk-luc reporter; 0% DMSO, 100% Δ7-dafachronic acid. activation, % at 6.8 µM. 1.4% of 370,000 active. AID 652067, 2013;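 active means activation above the mean of all tested compounds plus 3 SD, cut at about 5.5% in these data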
ssDAF-12 act = S. stercoralis DAF-12 nuclear receptor activators, primary screen, cell-based, luminescence, HEK293, GRIP1 co-expression, lit1-tk-luc; 1% of 370,000 active; Nuclear hormone receptor DAF-12 (Strongyloides stercoralis); HEK293 ssDAF-12/GRIP1 lit1-tk-luc reporter; % of 3 µM dafachronic acid response; activation, % at 6.8 µM;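 active means activation above the mean over all tested compounds plus 3 SD, cut at about 0.9% in these data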
SMARCA2 act = SMARCA2 (BRM) function activators, primary screen, cell-based, luminescence, high throughput | MG213 cells, MMTV-luciferase reporter, dexamethasone, overnight | activation, % at 9.1 µM | 1% of 370,000 active | AID 652017, 2013; in the data active means activation above about 7.8%
DAX1 inh-2 = DAX1 (NR0B1) inhibitors on StAR promoter, primary screen, cell-based, luminescence, SF-1 (NR5A1), full-length DAX-1 | HEK293T StAR-luciferase reporter, SF-1/DAX-1 repression relief | AID 652010, 2013 | 1.1% of 370,000 active | inhibition, % at 6.8 µM;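 active means inhibition above the mean over all tested compounds plus 3 SD, cut at about 3.6% in these data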;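 further: higher inhibition means more luminescence from relief of DAX-1 repression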
hgDAF-12 ag = H. glycines DAF-12 receptor agonists, primary screen, cell-based, luminescence, HEK293, GAL4 fusion, UAS-luciferase. Nuclear hormone receptor DAF-12 (Heterodera glycines), GAL4 fusion. AID 687014, 2013. 1.8% of 370,000 active. activation, % at 6.8 µM. HEK293 GAL4-hgDAF12 UAS-luciferase reporter, agonist luminescence; normalized to butyrate control;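 active means activation above a cutoff set at the mean of all screened compounds plus 3 SD, cut at about 10% in these data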
SMARCA2 act conf = SMARCA2 (BRM) function activators, confirmation, cell-based, luminescence, triplicate. shares compounds with SMARCA2 act. MG213 cells, MMTV-luciferase with dexamethasone, overnight; MG213 cells expressing E1A, Rb sequestered; DMSO wells 0%, reference activator 100%. activation, % at 9.1 µM. 30% of 3,500 active. AID 652260, 2013;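 active means activation above its plate's cutoff, the mean activation of tested wells plus 3 SD, cut at about 7.9% in these data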
GAL4-VP16 Luc = GAL4-VP16 luciferase reporter activation, counter-screen for SMARCA2 (BRM) activator project, cell-based, pG5luc, luminescence, high throughput | shares compounds with SMARCA2 act | HEK293 GAL4-VP16 pG5luc reporter; scaled: DMSO wells 0%, SAHA wells 100% | activation, % at 9.1 µM | 41% of 3,500 active;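 active means activation above the solvent-only control well mean plus 3 SD, averaged across control plates, cut at about 5.2% in these data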
Each line names hits and unclear results; the compound was inactive in the other large screens (follow-up assays come after a bar, where shown).

O=C(NC1CC[C@@]23CCCN2C(=O)CCC[C@H]3C1)c1ccccc1 (some centres undefined)	none (no result: DAX1 inh-1, SMARCA2 act, DAX1 inh-2)
O=C(O)CSC1CC(=O)N(c2ccc(F)cc2)C1=O (centres undefined)	none
Cc1cc(NC(=O)CN(C)CCOc2ccccc2)ccc1Br	SMARCA2 act 8.4 | SMARCA2 act conf inactive | GAL4-VP16 Luc inactive
CCOc1ccccc1N(CC(=O)Nc1ccc(S(=O)(=O)N2CCOCC2)cc1)S(C)(=O)=O	SMARCA2 act 12 | SMARCA2 act conf inactive | GAL4-VP16 Luc inactive
O=C(Cc1cccs1)Nc1nc2c(s1)CCCC2	none
CCOC(=O)Nc1ccc2c(C)cc(=O)oc2c1	SMARCA2 act 11, hgDAF-12 ag 11 | SMARCA2 act conf inactive | GAL4-VP16 Luc 8.7
NS(=O)(=O)c1ccc(NC(=O)CN(C(=O)C(F)(F)F)C2CCCC2)cc1	none
COc1ccccc1C(CC(=O)O)NS(=O)(=O)c1ccc2c(c1)N(C(C)=O)CC(C)O2 (centres undefined)	SMARCA2 act 10 | SMARCA2 act conf inactive | GAL4-VP16 Luc inactive
Cc1ccc(-c2noc(CN3CCCCC3)n2)cc1	SMARCA2 act 8.3 | SMARCA2 act conf inactive | GAL4-VP16 Luc 9.1
Cc1ccc(-n2c(SCC(N)=O)nc3c(c2=O)C2(CCCC2)Cc2ccccc2-3)cc1	SMARCA2 act 8.0 | SMARCA2 act conf inactive | GAL4-VP16 Luc inactive
COc1ccc(C(CNC(=O)c2cccc(S(=O)(=O)N3CCOCC3)c2)N2CCCC2)cc1 (centres undefined)	none
Cc1cc(=O)oc2cc(OC(C)C(=O)NCC3CCC(C(=O)O)CC3)c(Cl)cc12 (centres undefined)	none
CCN(CC)CCNc1ccc(C)c2sc3ccc(O)cc3c(=O)c12	SMARCA2 act 8.4 | SMARCA2 act conf 18.2 | GAL4-VP16 Luc inactive
CC(=O)Nc1cccc(NC(=O)C2CC(=O)N(c3ccc(C)cc3)C2)c1 (centres undefined)	SMARCA2 act 9.5 | SMARCA2 act conf inactive | GAL4-VP16 Luc inactive
Clc1ccccc1-c1nnc2sc(-c3ccc4c(c3)OCO4)nn12	none
COc1ccc(C(C)=O)cc1CS(=O)(=O)CC(=O)NCCc1c[nH]c2ccccc12	SMARCA2 act 9.0 | SMARCA2 act conf inactive | GAL4-VP16 Luc inactive
OCC1OC(n2ccc3c(SCc4ccccc4)ncnc32)C(O)C1O (centres undefined)	SMARCA2 act 9.4, hgDAF-12 ag 13.0 | SMARCA2 act conf inactive | GAL4-VP16 Luc 9.6
Cc1nnc(SCC(=O)NNC(=O)c2ccccc2)n1Cc1ccccc1	none
CN(C)CCNC(=O)c1onc(CSc2nc3ccccc3[nH]2)c1C(=O)NCCN(C)C	none
Cc1ccc(NCc2ccco2)cc1C	none
CC(C(=O)N1CCc2ccccc2C1)N(c1ccccc1)S(C)(=O)=O (centres undefined)	none
COc1cccc(-n2c(CN3CCN(Cc4ccccc4)CC3)nc3ccc([N+](=O)[O-])cc3c2=O)c1	SMARCA2 act 11.5 (no result: DAX1 inh-1) | SMARCA2 act conf inactive | GAL4-VP16 Luc inactive
COc1ccc(-c2cc(C)no2)cc1S(=O)(=O)Nc1ccc(NC(C)=O)cc1	SMARCA2 act 8.7 | SMARCA2 act conf inactive | GAL4-VP16 Luc inactive
O=C(Oc1c(CN2CCOCC2)cc(Cl)c2cccnc12)c1ccccc1Br	SMARCA2 act 8.7 | SMARCA2 act conf 24 | GAL4-VP16 Luc inactive
O=[N+]([O-])c1cccc(S(=O)(=O)Nc2cccc(-c3ccc(N4CCCC4)nn3)c2)c1	none
Nn1c(SCC(=O)Nc2nccs2)nnc1-c1cc(-c2ccc(Cl)cc2)n[nH]1	none (no result: DAX1 inh-1)
COc1ccc(C(=O)C=Cc2cccs2)c(O)c1	SMARCA2 act 8.2, hgDAF-12 ag 11.0 | SMARCA2 act conf inactive | GAL4-VP16 Luc 5.7
CC#CC#Cc1cccc(=O)o1	SMARCA2 act 9.8 | SMARCA2 act conf 15 | GAL4-VP16 Luc inactive
COCCN(C(=O)c1ccccc1OC1CCN(S(C)(=O)=O)CC1)C(C)C	SMARCA2 act 8.1 | SMARCA2 act conf inactive | GAL4-VP16 Luc inactive
Cc1cc2nc(-c3cccnc3SCC(=O)NC(C)C)[nH]c2cc1C	SMARCA2 act 11, DAX1 inh-2 4.1 | SMARCA2 act conf 8.4 | GAL4-VP16 Luc 8.9
Cc1ncsc1CCC(=O)N1CCCC(Nc2ccc(C(C)C)cc2)C1 (centres undefined)	none
COc1ccc(NC2c3ccccc3C(=O)N2c2ccccn2)cc1Cl (centres undefined)	SMARCA2 act 8.2 | SMARCA2 act conf inactive | GAL4-VP16 Luc inactive
COCCN(CCOC)C(=O)c1cc2sc3ccccc3c2s1	none
CCOc1ncccc1C(=O)N(CCC(C)C)c1c(N)n(Cc2ccccc2)c(=O)[nH]c1=O	none
O=[N+]([O-])c1cc([N+](=O)[O-])c(Oc2cc(F)cc(F)c2)cc1NN1CCCCC1	none
O=C(CC[C@H]1O[C@@H](n2cnc3c(NC(=O)c4ccccc4)ncnc32)[C@H](O)[C@@H]1O)N[C@@H](CO)Cc1c[nH]c2ccccc12	none (no result: DAX1 inh-1)
COc1cc([N+](=O)[O-])cc(/C=N\NC(=O)C2COc3ccccc3O2)c1O (centres undefined)	none
CC(C)c1ccc(C2c3[nH]c4ccccc4c3C[C@H]3C(=O)N(c4ccccc4C(=O)N4CCC[C@@H]4C(=O)O)C(=O)N23)cc1 (some centres undefined)	none
CC(=O)c1ccc(N2CCN(C(=O)CCS(=O)(=O)c3ccc4c(c3)CCN4C(C)=O)CC2)cc1	none
CC(/C=C1\SC(=S)N(NC(=O)c2ccc(O)cc2)C1=O)=C\c1ccccc1	SMARCA2 act 9.0 | SMARCA2 act conf inactive | GAL4-VP16 Luc inactive
O=C(CC1CCCC1)Nc1ccc2c(c1)CCC2	SMARCA2 act 9.0, hgDAF-12 ag 12.1 | SMARCA2 act conf 12.9 | GAL4-VP16 Luc inactive
Cc1nc(NCCc2ccccc2)sc1C(=O)N(C)C	SMARCA2 act 8.6 | SMARCA2 act conf inactive | GAL4-VP16 Luc inactive
CC(C)C(Cl)=NOC(=O)Nc1ccc(S(N)(=O)=O)cc1	SMARCA2 act 47.0 | SMARCA2 act conf inactive | GAL4-VP16 Luc inactive
O=C(COc1ncnc2cc(Cl)ccc12)c1ccccc1	none
O=C(NC(=S)NCc1nc2ccccc2[nH]1)c1ccc(F)cc1	SMARCA2 act 9.9, hgDAF-12 ag 10.5 | SMARCA2 act conf inactive | GAL4-VP16 Luc inactive

Screening data: PubChem BioAssay, The Scripps Research Institute Molecular Screening Center
